Reference: publication PMC4336329 (PLoS ONE, 2015)
Hit rate of the full screen: of about 310,000 compounds, about 14,000 (4.5%) showed an effect of 50% or more. Effects have a minus sign here. The list comes from a sample in which strong results are over-represented; it also holds similar structures and randomly drawn compounds.

target: human ether-à-go-go-related gene (hERG) potassium channel (human, UniProt Q12809); test: primary screen, population patch clamp on CHO cells stably expressing hERG; higher = less effect of the substance
Sequence (Q12809 whole entry, looked up): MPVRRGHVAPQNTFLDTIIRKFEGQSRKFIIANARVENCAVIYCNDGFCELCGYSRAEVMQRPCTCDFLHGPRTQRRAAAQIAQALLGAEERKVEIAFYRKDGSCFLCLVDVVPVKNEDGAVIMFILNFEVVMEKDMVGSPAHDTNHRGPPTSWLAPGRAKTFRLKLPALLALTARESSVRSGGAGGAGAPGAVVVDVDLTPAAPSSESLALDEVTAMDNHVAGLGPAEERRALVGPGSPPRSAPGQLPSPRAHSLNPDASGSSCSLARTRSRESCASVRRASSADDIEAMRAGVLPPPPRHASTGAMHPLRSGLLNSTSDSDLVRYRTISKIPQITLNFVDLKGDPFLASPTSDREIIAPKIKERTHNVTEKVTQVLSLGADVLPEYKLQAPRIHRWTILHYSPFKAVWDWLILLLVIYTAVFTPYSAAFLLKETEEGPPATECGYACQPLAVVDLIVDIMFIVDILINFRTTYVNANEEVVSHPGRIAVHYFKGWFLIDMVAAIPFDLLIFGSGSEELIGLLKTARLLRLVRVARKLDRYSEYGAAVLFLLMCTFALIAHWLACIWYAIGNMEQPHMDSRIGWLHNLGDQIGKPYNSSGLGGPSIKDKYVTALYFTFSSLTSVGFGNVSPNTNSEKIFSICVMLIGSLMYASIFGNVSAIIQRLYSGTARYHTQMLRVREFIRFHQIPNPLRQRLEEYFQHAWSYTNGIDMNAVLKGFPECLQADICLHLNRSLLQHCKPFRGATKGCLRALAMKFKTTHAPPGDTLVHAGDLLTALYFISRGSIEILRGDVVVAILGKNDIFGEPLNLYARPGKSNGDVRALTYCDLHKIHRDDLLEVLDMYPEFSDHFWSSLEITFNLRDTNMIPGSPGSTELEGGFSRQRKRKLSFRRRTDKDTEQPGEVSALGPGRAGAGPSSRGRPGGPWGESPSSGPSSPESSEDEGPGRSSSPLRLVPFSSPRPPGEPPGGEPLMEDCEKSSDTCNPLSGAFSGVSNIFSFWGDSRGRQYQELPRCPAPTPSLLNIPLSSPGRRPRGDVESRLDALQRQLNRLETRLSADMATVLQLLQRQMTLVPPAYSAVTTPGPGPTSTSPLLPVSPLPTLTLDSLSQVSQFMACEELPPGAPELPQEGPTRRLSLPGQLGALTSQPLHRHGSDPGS
Experimental: Briefly, Chinese hamster ovary (CHO) cells stably expressing the hERG channel were dislodged from tissue culture flasks and dispensed into PPC plates. […] During the recording, background leak currents were estimated by a 100 ms step to -80 mV from an initial holding potential of -70 mV and subtracted from the subsequent current measurement. The campaign was conducted in two phases using slight differences in recording protocol. In the first phase, the initial voltage pulse used a 100 ms step to -30 mV from a holding potential of -70 mV, a 2 s conditioning step to +25 mV, and a 2 s test step to -30 mV. During the second phase of the screen, the potential during the conditioning step was raised to +45 mV. In both phases of the campaign, a secondary voltage pulse was applied using the same parameters as the second phase initial pulse. The initial and secondary pulses were applied in the absence of compound, and upon application of 1 μM and 10 μM test concentrations. […]
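Also: peak tail current of the secondary pulse compared with the same well before compound.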

Compound | hERG current change (%, negative = inhibition) at 10uM
Cc1c(C(=O)NN2CCOCC2)oc2c1ccc1ccccc12 | 2.24%
O=C(Nc1cccc(C(=O)N2CCCCCC2)c1)c1ccco1 | -14.5%
CCOC(=O)n1c(=O)n(C)c2ccc(Br)cc21 | -7.75%
O=C(NNC1=C(C(=O)C(F)(F)F)CCC1)c1ccccc1Cl | 13%
Br.CCCn1c(=N)n(CC(=O)c2ccc(Cl)c(Cl)c2)c2ccccc21 | -51.5%
Cc1cccn2c(=O)c3cc(C(N)=S)c(=N)n(CCCOC(C)C)c3nc12 | -78.2%
Cc1ccc(C)c(S(=O)(=O)C(C#N)c2nc3ccccc3nc2N2CC(C)OC(C)C2)c1 (stereo not drawn) | 4.01%
O=S(=O)(c1ccccc1)c1nc(-c2cccs2)oc1NCCCn1ccnc1 | -75.1%
CCOC(=O)COc1ccc(S(=O)(=O)N2CCN(c3ccc(F)cc3)CC2)cc1 | -60%
N/C(Cc1ccc([N+](=O)[O-])cc1)=N\OC(=O)CC1CCCCC1 | -68.5%
c1ccc(N2N=C(c3cccs3)CC2c2ccco2)cc1 (stereo not drawn) | 2.24%
Cc1ccc(-n2ncc3c2CC(C)(C)CC3NC(=O)CCc2cccnc2)cc1 (stereo not drawn) | -63.9%
COc1ccc(Cl)cc1NC(=O)CCCNC(=O)c1ccc(Cl)cc1 | -4.84%
CCCCNC(=O)c1onc(CSc2ccc(F)cc2)c1C(=O)NCCCC | -10.2%
Cc1cccc(C)c1NC(=O)CNC(=O)CN1C(=O)NC2(CCc3ccccc32)C1=O (stereo not drawn) | 1.69%
CC(C)C(NC(=O)CSCc1ccc([N+](=O)[O-])cc1)C(C)C | -40.2%
Cc1ccc(C(=O)NC(=S)NCCCN2CCOCC2)cc1 | -7.43%
COc1ccccc1C/C(N)=N/OC(=O)COc1ccc(C)cc1C | 17.4%
Cn1c(N2CCCC2)nc2c1c(=O)n(Cc1ccc(F)cc1)c(=O)n2C | 0.592%
O=c1c2ccccc2[nH]c(=S)n1CCCN1CCOCC1 | 8.73%
Cl.N=c1sccn1CC(=O)Nc1ccc2c(c1)CCC2 | -14.1%
CCOC(=O)CN1C(=O)/C(=C/c2c(F)cccc2Cl)Oc2ccccc21 | 9.08%

Compound | hERG current change (%, negative = inhibition) at 10uM
CCOC(=O)C(=CNc1cccnc1Oc1ccc(C)c2c1CCC2)C(=O)OCC | -5.67%
Cc1ccn(CCC(=O)NC2CC(C)(C)Cc3c2cnn3-c2ccccc2C)n1 (stereo not drawn) | -25.6%
O=C(c1cc(-c2ccccc2)nc2ccccc12)N1CCOCC1 | 27.6%
O=C(Nc1ccccc1Cl)OC1CN2CCC1CC2 (stereo not drawn) | -32.9%
Cn1cccc1Cc1nnc(SCC(=O)Nc2ccc(F)cc2F)n1-c1ccc(F)cc1 | -40.9%
COc1ccc(OCCCC(=O)OCC(=O)c2ccc3c(c2)NC(=O)CO3)cc1 | 15.7%
Cc1ccc2nc(-c3ccc(SCC(=O)Nc4ccc5c(c4)OCCO5)nc3)[nH]c2c1 | -5.51%
COc1ccc(C(=O)NCCCSc2ccccc2)cc1F | 8.32%
CC(=O)Nc1ccc(NC(=O)c2ccc(-c3ccc([N+](=O)[O-])cc3)o2)cc1 | -14.5%
COC(=O)c1cn(-c2ccccc2)nc1-c1cccnc1 | -28.5%
O=C(CNC(=O)Cc1ccccc1)NCC(=O)OCc1ccc(C(=O)c2ccccc2)cc1 | -5.33%
Cc1cc(C)cc(N2CCCn3c2nc2c3c(=O)[nH]c(=O)n2C)c1 | 13.6%
O=C(NCCO)/C(=C/c1ccc(Br)cc1)NC(=O)c1cccs1 | -14%
COC(=O)C1=C(C(=O)OC)[C@@H]2N(C)c3ccccc3[C@@]23C[C@@H](C(=O)OC)N(C(=O)C2CCC2)C3=N1 | -29.7%
COC(=O)CSc1nc(C)cc(N2CCOCC2)n1 | 7.89%
Cn1c(N)c(C(=O)CCl)c(=O)n(Cc2ccccc2)c1=O | 2.2%
O=C(NCc1ccc(F)cc1)NC(=O)c1ccc(Cl)cc1 | 8.5%
CCC(=O)N1CCN(c2nnc(-c3ccccc3)c3ccccc23)CC1 | -13.5%
Cc1sc2ncnc(Sc3nc4ccccc4s3)c2c1C | 5.53%
O=C(Cc1coc2cc3c(cc12)CCC3)NC1CCCCCCC1 | 0.532%
COc1ccccc1N1CCN(CC(O)c2ccccc2)CC1 (stereo not drawn) | -8.46%
CCc1ccc(C(=O)OCC(=O)c2c(N)n(CC(C)C)c(=O)n(C)c2=O)cc1 | -0.249%

Compound | hERG current change (%, negative = inhibition) at 10uM
COc1cc2nc(-c3cccs3)oc(=O)c2cc1OC | 4.77%
Cc1ccc(C(=O)Nc2cccc(C(F)(F)F)c2)cc1Nc1ccccn1 | -67.4%
CC(C)Oc1ccc(C(=O)NCC(=O)N2CCN(S(=O)(=O)/C=C/c3ccccc3)CC2)cc1 | -67.6%
Cc1cc(CNC(=O)c2cccc([N+](=O)[O-])c2C)c2ccccc2n1 | -53%
COc1ccc(/C=C/C(=O)N(C)C2CCS(=O)(=O)C2)cc1OC (stereo not drawn) | 2.01%
CCn1cc(CN2CCc3c([nH]c4ccccc34)C2c2cccc(OC)c2OC)c(C)n1 (stereo not drawn) | 7.99%
COc1ccc(C(=O)c2c3ccccc3[n+]([O-])n2CCC(N)=O)cc1 | 13.1%
COCCNC(=S)NN(c1ccccc1)c1ccccc1 | -1.18%
O=C(CN1CCN(Cc2ccccc2Cl)CC1)N/N=C/c1cccs1 | -20.4%
CCOC(=O)C1CCN(C(=O)c2ccc(OCC(=O)Nc3cccc(C(F)(F)F)c3)c(OC)c2)CC1 | -61.9%
Cc1ccc(S(=O)(=O)N(CC(=O)N2CCOCC2)C2CCCCC2)cc1 | -23.3%
O=C(NC(=S)NCCc1ccccc1)c1ccco1 | 10.2%
Cc1ccc(C(=O)NCCCn2ccnc2)cc1[N+](=O)[O-] | 4.53%
O=S(=O)(c1ccccc1)c1nc(-c2ccco2)oc1NCCCn1ccnc1 | -65.6%
CC(C)(C)SCCNC(=O)CN1C(=O)c2ccccc2S1(=O)=O | -5.6%
COc1ccccc1N1CCN(C(=O)c2ccc(Br)s2)CC1.Cl | -46.3%
COc1cc(C(=S)N2CCOCC2)ccc1OC(=O)c1cc(OC)c(OC)c(OC)c1 | 21.8%
CN1C(=O)CC(c2ccccc2)C1=O (stereo not drawn) | 3.18%
O=C(NCc1ccccc1)c1ccc(CS(=O)(=O)Cc2ccccc2F)o1 | -5.62%
CCN1CCN(Cc2ccc(OCc3ccccc3)c(OC)c2)CC1 | -17.7%
O=C(Nc1cccc(N=Cc2cc(Br)cc(Br)c2O)c1)c1ccco1 | 3.77%
C#CCNC(=O)C1=C[C@H](c2coc3ccccc3c2=O)C[C@H](OCCCCO)O1 | -45%

Compound | hERG current change (%, negative = inhibition) at 10uM
Cc1ccnc(NC(=O)c2oc3ccccc3c2C)c1 | 24.7%
Cc1cc(-c2nn3c(C)nnc3s2)ccc1NC(=O)C(C)(C)C | 10.7%
O=C(O)c1ccc2c(c1)OCCOCCOCCOCCOCCO2 | -64%
O=C(CC(c1ccccc1)c1ccccc1)NCCOCc1ccccc1 | -12.6%
O=C(CNC(=O)N1CC(=O)Nc2ccccc21)Nc1nccs1 | 12%
O=S(=O)(NCc1ccccc1)c1ccc(-n2cccn2)cc1 | -16.6%
COc1ccc(CNC(=O)c2nnn(CC(=O)Nc3cc(C)cc(C)c3)c2N)cc1 | 11.9%
CC(Oc1ccccc1)C(=O)N1CCN(c2ccc(N3CCCCCC3)nn2)CC1 (stereo not drawn) | -52.7%
O=c1c2ccccc2nc(Cc2cccc([N+](=O)[O-])c2)n1-c1ccc(O)cc1 | -35.5%
C=C1CCN([C@@H](CC(C)C)C(=O)O)S(=O)(=O)c2ccccc21 | 22.6%
O=C(CCCn1c(SCC(=O)c2ccc(Cl)cc2)nc2ccccc2c1=O)NCc1ccco1 | 3.21%
Cc1ccc(S(=O)(=O)Cn2nnnc2C(c2ccc(F)cc2)N2CCC(C(N)=O)CC2)cc1 (stereo not drawn) | -44.1%
Oc1cc2c(cc1CN1CCc3ccccc3C1)OCO2 | -0.697%
Cn1cccc1/C=C1\SC(=O)N(c2ccc(O)cc2)C1=O | 0.777%
Clc1ccc(CSc2ccc(-c3ccccn3)nn2)cc1 | -2.04%
CCS(=O)(=O)Nc1cccc(C2=NN(C(=O)c3ccco3)C(c3ccco3)C2)c1 (stereo not drawn) | -4.98%
O=c1[nH]c(=O)n(Cc2ccccc2)c(O)c1C=NCCCn1ccnc1 | 1.23%
O=C(CSc1nnc(-c2ccc(OC(F)F)cc2)o1)N1CCOCC1 | -57%
Cc1ccc(/C=C/C(=O)N(Cc2cccs2)C2CCS(=O)(=O)C2)cc1 (stereo not drawn) | -79%
COc1ccc(-n2nc(C(=O)NCC(=O)NC(C)C)c3ccccc3c2=O)c(OC)c1 | 11.3%
COc1ccc(C(=S)N2CCOCC2)cc1OC(=O)c1cc(OC)c(OC)c(OC)c1 | 16.2%
